Sampled rows, rich in hits. Any-hit rate of the full collection: about 2.3%.
YjeE inh – qHTS Assay for Inhibitors of YjeE; Potency, µM; actives 0.05% (n = 71,000); purified YjeE enzyme, qHTS inhibition assay
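Fluorescence polarization of a BODIPY Texas Red–ADP probe (2 uM) bound to purified YjeE (10 uM) was read after 15 min room-temperature incubation with compounds. Loss of polarization marks inhibitors; ADP serves as titrated control.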
Pol III holo inh – qHTS Assay for Inhibitors of DNA Polymerase III Holoenzyme System | reconstituted DNA polymerase III holoenzyme replication, biochemical | Potency, µM (highest dose often 57.1 µM) | actives 0.25% (n = 71,000)
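Reconstituted *E. coli* holoenzyme (0.35 nM Pol III, 1 nM beta, 154 nM SSB, 2 nM primase) was preincubated with compound for 15 min at RT. Synthesis on 1.4 nM ssM13Gori ran 35 min, then was stopped with PicoGreen/EDTA and read as dsDNA fluorescence.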
BRCT inh green – qHTS Assay for Inhibitors of BRCT-Phosphoprotein Interaction (Green Fluorophore). AID 875, 2007. Potency, µM (doses to about 76.9 µM), most hits filed as inhibitors. BRCA1 BRCT-phosphopeptide binding, green fluorescence polarization. actives 0.05% (n = 75,000)
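Fluorescence polarization: His-tagged BRCT (~35 kDa BRCA1 C-terminus, 250 nM) bound to 100 nM fluorescein-labeled phosphorylated 10-aa BACH1 peptide, pH 7.3 phosphate buffer with DTT and Tween 20. Compounds incubated 12 min at room temperature; inhibition read as lowered polarization.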
Tau fil binding – qHTS Assay for Tau Filament Binding | recombinant tau filaments, thioflavin S fluorescence, 15 h; filaments grown with octadecylsulfate alongside compound | Potency, µM (highest dose often 57.1 µM) | actives 2% (n = 71,000) | AID 596, 2007 | Microtubule-associated protein tau (Homo sapiens), P10636;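 note: actives lower thioflavin S fluorescence by blocking filaments or displacing dye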
Target sequence (P10636 whole entry, looked up): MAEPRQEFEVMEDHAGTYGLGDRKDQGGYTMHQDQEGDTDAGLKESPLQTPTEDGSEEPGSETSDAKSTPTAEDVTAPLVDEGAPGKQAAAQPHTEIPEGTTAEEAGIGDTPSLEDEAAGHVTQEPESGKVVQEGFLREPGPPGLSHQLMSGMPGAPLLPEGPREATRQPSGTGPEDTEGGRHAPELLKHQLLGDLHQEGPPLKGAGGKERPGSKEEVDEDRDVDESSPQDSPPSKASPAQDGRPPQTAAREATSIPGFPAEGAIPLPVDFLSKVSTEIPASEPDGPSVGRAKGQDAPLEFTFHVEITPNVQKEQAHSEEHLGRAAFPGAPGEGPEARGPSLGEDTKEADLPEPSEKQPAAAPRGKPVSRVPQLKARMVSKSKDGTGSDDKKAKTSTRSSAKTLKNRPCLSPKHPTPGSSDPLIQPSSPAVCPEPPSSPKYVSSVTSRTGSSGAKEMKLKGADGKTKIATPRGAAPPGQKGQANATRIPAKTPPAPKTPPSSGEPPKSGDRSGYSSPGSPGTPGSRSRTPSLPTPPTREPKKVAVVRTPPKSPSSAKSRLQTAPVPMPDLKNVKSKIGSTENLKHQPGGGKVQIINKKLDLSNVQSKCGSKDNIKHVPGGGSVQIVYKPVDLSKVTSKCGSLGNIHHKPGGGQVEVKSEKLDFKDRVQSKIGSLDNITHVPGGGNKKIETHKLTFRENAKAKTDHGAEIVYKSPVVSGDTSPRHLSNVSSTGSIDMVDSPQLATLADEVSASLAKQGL
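Read-out: ThS fluorescence, 450 nm excitation/510 nm emission; lower signal marks blocked filament formation or displaced dye. Tau at 1 uM with 30 uM ODS, 10 uM ThS, 5 mM DTT, 100 mM NaCl, 10 mM HEPES pH 7.4; 15 h, 37 C.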
BRCT PPI red – qHTS Assay for Inhibitors of BRCT-Phosphoprotein Interaction (Red Fluorophore) | Breast cancer type 1 susceptibility protein (Homo sapiens), P38398 | BRCT-phosphopeptide binding, red fluorescence polarization | Potency, µM (highest dose often 76.9 µM), hits mostly inhibitors | actives 0.03% (n = 75,000) | AID 892, 2007
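Fluorescence polarization: 100 nM His-tagged BRCA1 BRCT with 100 nM TAMRA-labelled phospho-BACH1 decapeptide, phosphate buffer pH 7.3 with 150 mM NaCl, DTT, 0.01% Tween 20; 12 min RT. Binding inhibition seen as FP decrease.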
Hsp90 Hop PPI – qHTS Assay for Disrupters of an Hsp90 Co-Chaperone Interaction; Hsp90 C-terminal peptide / TPR2A (Hop) interaction, human; AlphaScreen TPR2A-His6 binding biotin-Hsp90 C-terminal peptide; Potency, µM (series often up to 57 µM); actives 0.44% (n = 71,000); AID 595, 2007; active = well fitted curve in either direction with a large enough effect; inconclusive = small, poorly fitted or top-dose-only effect, or another doubt
Each line names hits and unclear results; the compound was inactive in the other large screens; ! = not confirmed by another sample. Unless noted, calls come from the whole dose curve; as a rule, active = well fitted curve in the direction sought with a large enough effect; inconclusive = small, poorly fitted or top-dose-only effect, or another doubt; inactive = no such curve, though single readings can be large; an effect the other way counts as inactive or inconclusive.

COc1ccc(N2CCN(CCCNC(=O)CC3Oc4ccc(C)cc4NC3=O)CC2)cc1 (centres undefined)	Tau fil binding 25.1µM
CC(=O)O[C@@H]1CC(C)=C2[C@H]1[C@H](C)CC[C@H]2/C=C(\C)C(=O)O	none
CN1/C(=C/C(=O)c2nc(S(C)(=O)=O)ncc2Cl)C(C)(C)c2ccccc21	Tau fil binding 10µM
O=C(c1cnn2c(C(F)(F)F)cc(-c3ccco3)nc12)N1CCCc2ccccc21	Tau fil binding inconclusive
Cc1cccc(S(=O)(=O)c2c(N)n(Cc3ccco3)c3nc4ccccc4nc23)c1	none
O=C(NC12CC3CC(CC(C3)C1)C2)c1cc2nc(-c3ccco3)cc(C(F)(F)F)n2n1	Tau fil binding 12.6µM
Cc1cc(O)c2c(c1)C(=O)c1cc(O)cc(O)c1C2=O	Tau fil binding 2.51µM, Hsp90 Hop PPI 5.01µM!
CC1CCCCN1Cc1nc2c(c(=O)n(C)c(=O)n2C)n1Cc1c(F)cccc1Cl (centres undefined)	YjeE inh 79.4µM, BRCT inh green 0.631µM, BRCT PPI red inconclusive
COc1ccc(N=c2oc3c(OC)cccc3cc2C(=O)NCc2ccco2)cc1OC	Tau fil binding 1.26µM
CCn1c(=O)[nH]c2cc(C(=O)N3CCN(c4ccccc4)CC3)ccc2c1=O	none
CCN1CCN(c2nc(SC)nc3sc4c(c23)CC(C)(C)OC4)CC1	none
COc1ccc(N2CCN(c3nc(NC(C)(C)C)nc(N4CCCCC4)n3)CC2)cc1	Tau fil binding 10µM, Hsp90 Hop PPI inconclusive
COc1ccc(OC)c(NS(=O)(=O)Cc2ccccc2)c1	Tau fil binding 15.8µM
O=S(=O)(Nc1ccc(S(=O)(=O)N2CCCCC2)cc1)c1cccs1	none
CCOc1ccccc1NC(=O)CC1Nc2cc(C)c(C)cc2NC1=O (centres undefined)	Tau fil binding 3.98µM
O=c1c(-c2cccs2)nc2cncnc2n1C1CC1	none
O=c1c(-c2cccs2)nc2cnc(N3CCNCC3)nc2n1Cc1cccs1	Pol III holo inh 7.94µM, Hsp90 Hop PPI inconclusive
Cc1nc(N=Nc2cc(S(=O)(=O)O)c3cc([N+](=O)[O-])cc(S(=O)(=O)O)c3c2)c(COP(=O)(O)O)c(C=O)c1O	Pol III holo inh 32µM, BRCT inh green inconclusive, Tau fil binding inconclusive
CCN1C(=O)[C@H]2[C@H]3[C@H](O)[C@H](O)C/C(=N/OCc4ccccc4)[C@H]3CC[C@@H]2C1=O	none (no result: YjeE inh, Pol III holo inh, Tau fil binding, Hsp90 Hop PPI)
CCC=O	none
COc1ccc(-c2nc3cnc(N(C)C)nc3n(CCC#N)c2=O)cc1	none
O=[N+]([O-])c1ccc2c(N=Nc3ccc4ccccc4c3O)c(O)cc(S(=O)(=O)O)c2c1	YjeE inh 7.94µM, Tau fil binding 3.16µM, Hsp90 Hop PPI inconclusive
O=S(=O)(c1cccc2nsnc12)N1CCN(c2ncccn2)CC1	none
COc1ccc2[nH]cc(CCNc3nc(-c4cccnc4)nc4ccccc34)c2c1	Tau fil binding 25.1µM
Cc1cc(C)c(S(=O)(=O)Nc2ccc(O)cc2)c(C)c1	none
CC1=C(/C=C/C(C)=C/C=C/C(C)=C/C=C/C=C(C)/C=C/C=C(C)/C=C/C2=C(C)C(=O)C(O)CC2(C)C)C(C)(C)CC(O)C1=O (centres undefined)	none (no result: YjeE inh, Pol III holo inh, Tau fil binding, Hsp90 Hop PPI)
COc1ccc(-n2c(C)cc(C(=O)CSc3nn4c(=O)c(C(C)(C)C)nnc4s3)c2C)cc1	Tau fil binding 20µM
O=c1[nH]c(=O)n(C2CC(O)C(CO)O2)cc1C(F)(F)F (centres undefined)	none (no result: YjeE inh, Pol III holo inh, Tau fil binding, Hsp90 Hop PPI)
c1ccc(CNc2ncnc3ccc(-c4cccnc4)cc23)cc1	none
C1OCOCO1	none
Cc1ccc(S(=O)(=O)N2CCC(C(=O)OC(C)C(=O)NCc3ccc4c(c3)OCO4)CC2)cc1 (centres undefined)	Hsp90 Hop PPI inconclusive
CCSc1nnc(NC(=O)c2ccccn2)s1	Hsp90 Hop PPI 7.94µM
O=C(NC1CCCCC1)c1cc2nc(-c3ccco3)cc(C(F)(F)F)n2n1	none
COc1ccc2ccccc2c1C1CC(=O)N2CN(C3CCCCC3)CSC2=C1C#N (centres undefined)	Tau fil binding 12.6µM
CC1(C)C(=O)NC2=C1C(=O)C(=O)c1ccccc12	Tau fil binding inconclusive, Hsp90 Hop PPI inconclusive
Cc1ccc(S(=O)(=O)N2CCC(C(=O)N[C@@H](C)C(=O)Nc3ccc4c(c3)OCO4)CC2)cc1	Tau fil binding 10µM
O=C(NCCN1CCCC1)c1ccc(-n2c(=O)c(=O)[nH]c3ccccc32)cc1	none (no result: YjeE inh, Pol III holo inh, Tau fil binding, Hsp90 Hop PPI)
COc1cc(NS(C)(=O)=O)c(OC)cc1NC(=O)c1ccccc1	Tau fil binding 15.8µM
CC1=CC(C#N)(C#N)C(C#N)(C#N)C(c2ccccc2)N1 (centres undefined)	YjeE inh 50.1µM, Hsp90 Hop PPI 3.16µM
Clc1ccc(-c2ccc(-c3nn4c(-c5ccco5)nnc4s3)o2)cc1	Tau fil binding 25.1µM
CCc1nc(Nc2ccc(N3CCN(C(C)=O)CC3)cc2)c2oc3ccccc3c2n1	Tau fil binding 20µM
CCOC(=O)CCN1C(=O)[C@@H]2[C@H]3C(=CC[C@H]2C1=O)C(=O)[C@H]1O[C@H]1[C@H]3O	none (no result: YjeE inh, Pol III holo inh, Tau fil binding, Hsp90 Hop PPI)
Cc1cc2cc(CNC(=O)c3cc4ccccc4o3)ccc2n1C	Tau fil binding 15.8µM, Hsp90 Hop PPI inconclusive
COc1cc2ccccc2cc1C(=O)Nc1ccc(N2CCN(C)CC2)cc1	Tau fil binding 3.16µM
COc1ccc2[nH]c3c(c2c1)CN(C)CC3	Tau fil binding 25.1µM
COc1cc2cc3c4c(cc(OC)c(OC)c4c2cc1OC)CCN3C	Tau fil binding 3.98µM, Hsp90 Hop PPI inconclusive
COc1ccc2[nH]c3ccccc3c2c1	none
COc1c(-c2coc3cc4c(cc3c2=O)CC(O)C(C)(C)O4)ccc2c1C=CC(C)(C)O2 (centres undefined)	none (no result: YjeE inh, Pol III holo inh, Tau fil binding, Hsp90 Hop PPI)
O=C(c1cc2ncc(Br)cn2n1)N1CCOCC1	none
COc1ccc(N2CCC(CNS(=O)(=O)c3cccc(C(F)(F)F)c3)C2)cc1 (centres undefined)	Tau fil binding 1.26µM
O=C(c1cnccn1)N1CCC2(CCN(Cc3nccs3)CC2)CC1	none
C=CCc1cccc(C2C(C)CCC3C(=O)N4C(Cc5c([nH]c6ccccc56)C4c4cc(OC)c(OC)c(OC)c4)C(=O)N32)c1 (centres undefined)	none (no result: YjeE inh, Pol III holo inh, Tau fil binding, Hsp90 Hop PPI)
COCCNC(=O)C1(CC(C)C)C=CCN1C(=O)c1ccccc1 (centres undefined)	none
Cn1cccc1C(=O)N1CCC2(CCCN(c3ccncc3)C2)CC1	none
O=C1C=C[C@@H](O)[C@H]2[C@@H]3C(=O)N(C4CCCCC4)C(=O)[C@@H]3CC[C@H]12	none (no result: YjeE inh, Pol III holo inh, Tau fil binding, Hsp90 Hop PPI)

Source: PubChem BioAssay (National Center for Advancing Translational Sciences (NCATS))
